Compounds with a hit are over-represented: about 2% of the library has one in this group of screens.
STK33 kin inh = inhibitors of human STK33 kinase; 0.44% of 27,000 active; Q9BYT3; inhibition, % at 12.5 µM; ADP-Glo luminescence, MBP substrate; AID 2322; in the data active means inhibition above about 20%; inconclusive means no clear call, values can overlap the other calls
ID4 binder = ID4 (human) binding; calls only; 1.2% of 31,000 active; P47928; small molecule microarray, Flag-ID4 binding, fluorescence F/B; call rule not given here;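 further: a binder raises fluorescence above local background on the spot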
Target sequence (P47928 whole entry, looked up): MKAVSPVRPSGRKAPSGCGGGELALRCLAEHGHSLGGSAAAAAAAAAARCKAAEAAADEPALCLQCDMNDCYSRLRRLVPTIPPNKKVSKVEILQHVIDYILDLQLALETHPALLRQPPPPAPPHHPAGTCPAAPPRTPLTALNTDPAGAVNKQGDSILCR
mut p53 react = re-activators of the mutant p53 pathway. SW480 PUMA-promoter luciferase, p53 mutant reactivation. AID 624151. activation, % at 9.98 µM. 1.5% of 28,000 active; in the data active means activation above about 52%; inconclusive means no clear call, values can overlap the other calls
Starred values were filed as active, the others as inactive; i = inactive; ? = inconclusive; nt = no result shown; + = active, no number.

SMILES | STK33 kin inh | ID4 binder | mut p53 react
CC1CCC23CCC(O[C@@H]4O[C@H](CO)[C@@H](O)[C@H](O)[C@H]4O)C12C(C=O)=CC3(C)C (stereo partly specified) | -5 | i | -6
COc1cc(NC(=O)COc2cccc(C)c2)c(OC)cc1Cl | -3 | i | 35
O=C1C(=O)N(Cc2ccco2)C(c2cccc(O)c2)C1C(=O)c1ccco1 (stereo unspecified) | 2 | i | -15
Cn1c(SCC(=O)Nc2ccccc2F)nnc1-c1ccc(Br)cc1 | -3 | i | -5
Cc1ccc(-c2nnc(N3CCN(C(=O)CSc4nc5ccccc5o4)CC3)c3ccccc23)cc1 | 1 | i | -18
CN(C)CCCN1C(=O)C(=O)C(C(=O)c2ccco2)C1c1cccc([N+](=O)[O-])c1 (stereo unspecified) | 4 | i | 10
COc1ccc(NC(=O)C23CC4CC(C2)CC(C(=O)Nc2ccc(OC)cc2OC)(C4)C3)c(OC)c1 | -2 | i | -4
COc1ccccc1OCC(=O)Nc1ccc(C)cc1[N+](=O)[O-] | -1 | i | 119*
COc1ccc(NC(=S)NCCc2ccccc2OC)c(OC)c1 | 0 | + | 17
COc1cc(/C=C/c2ccc(OC)c(OC)c2)c(CC=C(C)C)c(OC)c1 | -6 | i | 20
O=C(/C=C/c1ccc(O)cc1)OC[C@H]1O[C@@H](Oc2cc(O)c3c(c2)OC(c2ccc(O)cc2)CC3=O)[C@H](O)[C@@H](OC(=O)/C=C/c2ccc(O)cc2)[C@@H]1O (stereo partly specified) | -1 | i | nt
Cc1ccc(-c2nnc(N3CCN(C(=O)CSc4nc(C)cc(C)n4)CC3)c3ccccc23)cc1 | 1 | + | -11
Cc1cc(CNC(=O)c2cc(-c3ccccc3)nc3ccccc23)nn1C | -3 | i | -5
CC(CC(O)C1OC1(C)C)[C@@H]1CCC2(C)C3=CCC4C(C)(C)C(=O)CCC4(C)C3CC[C@@]12C (stereo partly specified) | 3 | nt | nt
CC1(C)CC(=O)C=C(NCC2CCN(C(=S)Nc3ccccc3)CC2)C1 | nt | i | -9
Cc1cc(=O)oc2cc(NC(=S)NCCCN3CCCC3=O)ccc12 | -1 | i | 39
COC(=O)Nc1sc2c(c1C(=O)NCc1ccco1)CCCC2 | 3 | + | -7
O=C(COc1ccc(Cl)cc1)Nc1ncccn1 | 2 | i | 74*
CC(Oc1ccc(Cl)cc1Cl)C(=O)Nc1cccc(-c2nnc(-c3ccccc3)o2)c1 (stereo unspecified) | 3 | i | 81*
O=S(=O)(NCC1CCN(Cc2ccc(OCCO)cc2)CC1)c1cc(Cl)ccc1Cl | -3 | nt | nt
COc1ccc(C)cc1NC(=O)CN(c1cccc(F)c1)S(C)(=O)=O | 1 | i | -7
O=C(CSc1nc2ccccc2s1)Nc1ccc2c(c1)OCCO2 | 2 | i | 19
COc1ccc(S(=O)(=O)NC2CCN(Cc3ccc(OCCO)cc3)CC2)cc1 | nt | i | nt
Cn1c(=O)c2[nH]c(-c3ccc(Cl)cc3)c(O)c2n(C)c1=O | nt | i | 5
C[C@@H]1CN([C@H](C)CO)C(=O)c2cc(-c3cccnc3)cnc2O[C@@H]1CN(C)Cc1ccc(Oc2ccccc2)cc1 | nt | nt | -11
SMILES | STK33 kin inh | ID4 binder | mut p53 react
C=C1C(=O)O[C@@H]2/C=C(/CO)CC/C=C(/C=O)C[C@@H](O)[C@@H]12 | -3 | nt | nt
CCc1ccc(OCC(=O)Nc2ccc3oc(-c4ccccc4)nc3c2)cc1 | -1 | i | ?
CCc1ccc(CCC(=O)Nc2ccc(C)c(C)c2)o1 | 5 | i | 71*
O=C(OCc1cccc(O)c1O[C@@H]1O[C@H](CO)[C@@H](O)[C@H](O)[C@H]1O)C1(O)C(=O)C2C3C4C5C(C(=O)C(O)(C(=O)OCc6cccc(O)c6O[C@@H]6O[C@H](CO)[C@@H](O)[C@H](O)[C@H]6O)C2C53)C41 (stereo partly specified) | 12 | i | 33
COc1ccc(NC(=O)COc2ccccc2CO)cc1 | 0 | i | 25
CCC(CO)NS(=O)(=O)c1ccc(OC)c(-c2nnc3c4ccccc4c(C)nn23)c1 (stereo unspecified) | -1 | i | -6
Clc1ccc(SCc2csc(-c3ccsc3)n2)cc1 | nt | i | 61*
COc1ccc(OC)c(C2C(C(=O)c3cccs3)C(=O)C(=O)N2Cc2cccnc2)c1 (stereo unspecified) | -3 | i | 10
CCCn1cnc2cc(NCc3ccccn3)ccc21 | 2 | i | 78*
Nc1cc(=O)[nH]c(SCC(=O)N2CCN(c3ccccc3)CC2)n1 | 2 | i | 7
Cc1ccc(NC(=O)COc2ccc(Br)cc2CO)cc1 | 0 | i | 68*
COC(=O)c1ccc(NC(=O)CSC(=S)N2CCOCC2)cc1 | 1 | nt | nt
O=C(Nc1sc2c(c1C(=O)NCc1cccnc1)CCCCC2)c1ccccc1 | -1 | + | ?
O=C(Nc1cc(-c2ccc(Cl)cc2)nn1-c1ccc(F)cc1)C1CCC1 | nt | i | 1
Cc1ccc2cc(S(=O)(=O)NCCC(=O)O)ccc2c1 | -4 | + | 12
CC1(C)CC(=O)c2c(O)cc(OCC(=O)c3cccc([N+](=O)[O-])c3)cc2O1 | 4 | i | 75*
COc1ccc2c(=O)c(-c3ccc(OC)c(OC)c3)coc2c1 | nt | i | 124*
CC(=O)O[C@@H]1C=C[C@@]2(C)C(C[C@@H](OC(C)=O)[C@@]3(C)C4=CC(=O)O[C@@H](c5ccoc5)[C@]4(C)CCC23)C1(C)C (stereo partly specified) | 2 | nt | nt
CN1CCN(C(=O)c2nc3ccc(Cl)cc3[nH]2)CC1 | nt | i | 57*
CSc1ccc(N=CN2C(=O)c3ccccc3C2=O)cc1 | 11 | nt | nt
Clc1ccc(-c2nc(Sc3nc(-c4cccs4)ns3)n[nH]2)cc1 | -1 | nt | nt
O=[N+]([O-])c1ccc(NCCNS(=O)(=O)c2ccc(Br)cc2)cc1 | 1 | i | -12
CO[C@@H]1C=C[C@@]23c4cc5c(cc4CN(CC2O)[C@H]3C1)OCO5 (stereo partly specified) | -8 | i | nt
O=C1C(=O)N(Cc2ccco2)C(c2ccc(Cl)cc2)C1C(=O)c1cc2ccccc2o1 (stereo unspecified) | 1 | i | 7
C[C@@H]1CN([C@H](C)CO)C(=O)c2cc(-c3ccncc3)cnc2O[C@H]1CN(C)C(=O)NC1CCCC1 | nt | + | 5
SMILES | STK33 kin inh | ID4 binder | mut p53 react
Cc1c(C)c(C)c(S(=O)(=O)N2CCCC2)c(C)c1C | -1 | nt | nt
O=c1cc(-c2ccc(O)cc2)oc2cc(O[C@@H]3O[C@H](CO)[C@@H](O)[C@H](O)[C@H]3O[C@H]3OC[C@](O)(CO)[C@H]3O)ccc12 | 0 | nt | 7
Cc1ccc(Cl)c(OCC(=O)NCc2ccco2)c1 | -5 | i | ?
COc1cc(C2OCC3C(c4cc(OC)c(OC)c(OC)c4)OCC23)cc(OC)c1OC (stereo unspecified) | -2 | i | -7
Cc1cc(S(=O)(=O)NCC(=O)O)ccc1F | 0 | i | -5
CC(=O)N1CCN(C(=S)c2ccc(-c3ccc(C)cc3)o2)CC1 | nt | i | 55*

Assay outcomes: PubChem, Broad Institute
